The panel holds about 83,000 compounds, 20% with a hit somewhere; the sample as a whole holds those more often.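 Assay: single dose, 48 h. Readout: percent growth (0 = no net growth; negative = cell death). Active: <10.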 Unmarked numbers belong to inactive results. Activity calls are given as the source filed them.
What was measured:
Test in all cases: NCI-60 one-dose screen, 48 h (100 = growth as untreated, 0 = no growth, -100 = all killed)
Conditions in all cases: 10 µM unless noted
NCI-H23 lung = tested on: NCI-H23 lung
NCI-H226 lung = tested on: NCI-H226 lung
NCI-H322M lung = tested on: NCI-H322M lung
HOP-62 NSCLC = tested on: HOP-62 NSCLC
NCI-H460 lung = tested on: NCI-H460 lung
HOP-92 NSCLC = tested on: HOP-92 NSCLC
NCI-H522 lung = tested on: NCI-H522 lung
A549/ATCC NSCLC = tested on: A549/ATCC NSCLC
786-0 renal = tested on: 786-0 renal
COLO 205 colon = tested on: COLO 205 colon
DU-145 prostate = tested on: DU-145 prostate
K-562 leukemia = tested on: K-562 leukemia
MALME-3M melanoma = tested on: MALME-3M melanoma
MDA-MB-231 breast = tested on: MDA-MB-231 breast
RXF 393 renal = tested on: RXF 393 renal
SF-268 CNS = tested on: SF-268 CNS
SF-295 CNS = tested on: SF-295 CNS
SF-539 CNS = tested on: SF-539 CNS
UACC-257 melanoma = tested on: UACC-257 melanoma
M14 melanoma = tested on: M14 melanoma

| SMILES | growth (NCI-H23 lung) | growth (NCI-H226 lung) | growth (NCI-H322M lung) | growth (HOP-62 NSCLC) | growth (NCI-H460 lung) | growth (HOP-92 NSCLC) | growth (NCI-H522 lung) | growth (A549/ATCC NSCLC) | growth (786-0 renal) | growth (COLO 205 colon) | growth (DU-145 prostate) | growth (K-562 leukemia) | growth (MALME-3M melanoma) | growth (MDA-MB-231 breast) | growth (RXF 393 renal) | growth (SF-268 CNS) | growth (SF-295 CNS) | growth (SF-539 CNS) | growth (UACC-257 melanoma) | growth (M14 melanoma) |
| --- | --- | --- | --- | --- | --- | --- | --- | --- | --- | --- | --- | --- | --- | --- | --- | --- | --- | --- | --- | --- |
| CN(C)c1ccc(/C=N\Nc2cc(=O)[nH]c3ccc(Cl)cc23)cc1 | 82.8% | 75% | 99.2% | 91.8% | 102% | 82.2% | 86.1% | 96.6% | 102% | 112% | 123% | 91.8% | 122% | 91.5% | 105% | 99.5% | 98% | 101% | 98.1% | 94.5% |
| COc1ccc(-c2cc(-c3ccc(Cl)cc3)c(C#N)c(=O)n2CCCCCC(=O)Nc2ccccc2N)cc1 | 63.1% | 72.9% | 61.4% | 41.8% | 26.7% | 13% | 33.7% | 35.7% | 41.5% | 10.1% | 49.8% | 15% | 39% | 55.6% | 29.8% | 75.9% | -19.5% (active) | 60% | 23.4% | -10.9% (active) |
| COc1cc(C2CC(c3ccc(SC)cc3)=NN2C(C)=O)cc(OC)c1OC (stereo not given) | 70.5% | 85.3% | 91% | 80.1% | 48.6% | 83.7% | 35.2% | 58% | 84.6% | 64.6% | 91% | 31.1% | 59.6% | 85.3% | 77.7% | 77.2% | 44.1% | 78.1% | 79.4% | 44.3% |
| O=c1c2cccc(Cl)c2sc2c(NCCCNCCO)nc3ccccc3c12 | 52.4% | 67.7% | 44% | 39.6% | -86.2% (active) | -0.275% (active) | 49.5% | 27.5% | 45.6% | -61.4% (active) | 13.9% | -48.1% (active) | 77.8% | -25.3% (active) | 50.3% | 42.1% | 73.9% | 27.4% | 97% | -72.7% (active) |
| O=c1c2cc(F)cc(Cl)c2sc2c(NCCCNCCO)nc3ccccc3c12 | 89.9% | 106% | 89.8% | 90.1% | 10.3% | 65.6% | 92.4% | 83.7% | 81.7% | 73.5% | 77% | 18.7% | 99.8% | 48.8% | 80.3% | 67.1% | 104% | 88.5% | 109% | 62.3% |
| Cc1c(C(=O)/C=C/Nc2c(Cl)cc(S(N)(=O)=O)cc2Cl)sc2nc3ccccc3n12 | 99.8% | 99.6% | 107% | 107% | 104% | 111% | 89.9% | 103% | 107% | 110% | 107% | 105% | 105% | 102% | 115% | 95.4% | 101% | 96.6% | 105% | 106% |
| C#Cc1cccc(NC(=O)c2ccc(NC(=O)C=C)cc2)c1 | 99.1% [8.25 µM] | 88.1% [8.25 µM] | 84.4% [8.25 µM] | 95.2% [8.25 µM] | 94.5% [8.25 µM] | 90% [8.25 µM] | 45.4% [8.25 µM] | 69.6% [8.25 µM] | 56.5% [8.25 µM] | 115% [8.25 µM] | 58.9% [8.25 µM] | 71% [8.25 µM] | 85.2% [8.25 µM] | 90% [8.25 µM] | 58.7% [8.25 µM] | 79.3% [8.25 µM] | 102% [8.25 µM] | 75.6% [8.25 µM] | 69.9% [8.25 µM] | 86.3% [8.25 µM] |
| O=CN1N=C(c2ccc(Nc3ccnc4cc(Cl)ccc34)cc2)CC1c1ccccc1 (stereo not given) | 48% | 65.3% | 81.3% | 49.8% | 44.4% | 16.3% | 2.53% (active) | 37.6% | 31.4% | 55.2% | 35.8% | 11.8% | 24.7% | 32.9% | 31.4% | 37.4% | 17.4% | 25.9% | 63.3% | 25.6% |
| CN(C)CCCNc1nc2ccccc2c2c(=O)c3cc(F)ccc3sc12 | 70.6% | 91.5% | 71.2% | 65% | -1.74% (active) | 24% | 39.2% | 57% | 59.3% | -34.1% (active) | 26.2% | -27% (active) | 81.6% | -29.6% (active) | 48.4% | 52.5% | 78.2% | 27.3% | 84.9% | -64.1% (active) |
| COc1ccc(/C=N/Nc2cc(=O)[nH]c3ccc(Cl)cc23)cc1 | 20.2% | 80.4% | 66.3% | 71.9% | 23.9% | 70.8% | -42.7% (active) | 40.2% | 62.1% | 83.3% | 64.7% | 20.9% | 46% | 71.3% | 85.6% | 58.9% | 72.6% | 97.2% | 81.7% | 54.8% |
| NCCCNc1nc2ccccc2c2c(=O)c3cc(F)cc(Cl)c3sc12 | 95.5% | 88.9% | 87.7% | 92.6% | -74% (active) | 70.4% | 92.9% | 79.1% | 86.3% | 106% | 64.1% | -17.7% (active) | 106% | 51.4% | 73.6% | 79.9% | 102% | 83% | 114% | 90.4% |
| O=C1CCC(C(=O)NCCNCCNC(=O)C2CCC(=O)N2)N1 (stereo not given) | 106% | 97.7% | 104% | 93.7% | 102% | 80.6% | 72.5% | 88.4% | 101% | 110% | 109% | 101% | 105% | 121% | 101% | 100% | 100% | 102% | 93% | 96.5% |
| CCc1cccc2c3c(sc12)C(c1ccc(F)cc1)C(C#N)=C(N)O3 (stereo not given) | 33.6% | 29.1% | 57.7% | 48.7% | 12.9% | 78.9% | 26.8% | 31.9% | 30% | 5.48% (active) | 24.5% | 12.4% | 75.9% | 21.1% | 1.43% (active) | 54.5% | 8.12% (active) | 2.76% (active) | 74.2% | 19.2% |
| CC(=O)CC[C@H]1C(=O)N[C@@H](C(C)C)C(=O)N[C@@H](Cc2cc(O)cc(F)c2)C(=O)N2CCC[C@H](N2)C(=O)O[C@H](/C(C)=C/C=C/C(=O)OC(C)(C)C)C/C=C/C=C/[C@H](O)[C@H](C)[C@H]1O | 42.2% | 76.8% | 69.2% | 44.9% | 13.3% | 55.2% | 43.8% | 49.9% | 36.2% | 51.7% | 42.6% | 21.6% | 73.6% | 47.5% | -5.28% (active) | 54.4% | 50.2% | 66.8% | 53% | 54.9% |
| COC(=O)Nc1ccc(-c2nc(-c3cccc(OC)c3)c(-c3ccnc(Br)c3)[nH]2)cc1 | 67.7% | 59.1% | 62.2% | 59.4% | 61.2% | 62.8% | 57.9% | 54.4% | 37.4% | 79.7% | 81.4% | 13.8% | 66.7% | 65.3% | -12.2% (active) | 76% | 9.58% (active) | 51.6% | 71.7% | 42.5% |
